# Measurements from PubChem BioAssay AID2685 (National Center for Advancing Translational Sciences (NCATS), 2010).
# About 2,100 (0.66%) of roughly 320,000 compounds were called active. Not shown: some 53% with an inconclusive outcome. Calls follow the shape of the dose curve; as a rule, active = well fitted inhibition curve with a large enough effect in the signal ratio, with a control signal flat (not every such curve was filed as active); inconclusive = small, poorly fitted or top-dose-only effect, or effect the other way, or a change in a side signal; inactive = flat fitted curve, though single readings scatter; the % refers to the signal ratio. The list comes from a sample in which actives are over-represented; it also holds similar structures and randomly drawn compounds.
# Experiment: qHTS Assay for Lipid Storage Modulators in Drosophila S3 Cells;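 as to cell number change: cells counted by Cell Tracker Red CMTPX staining in the red channel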; as to lipid storage change, negative = inhibition: % is scaled to controls: 0 for no effect and ±100 for the full control effect
# Conditions: BODIPY lipid droplet fluorescence, 18-24 h, cells fed with added oleic acid; cell number change: measured here: cell count max response; series mostly up to 46.1 µM; lipid storage change, negative = inhibition: at the top concentration
# How it was run: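 Laser-scanning cytometry quantifies lipid droplet accumulation (500–530 nm total intensity; droplet/cell object ratio) in oleic acid-fed (400 uM added) Drosophila S3 cells treated with a concentration series. 20 uM Triacsin C defined 100% inhibition.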
# Potency is read from the fitted curve at half-maximal effect.
SMILES,outcome,cell number change [%],"lipid storage change, negative = inhibition",Potency
CC(C)(C)c1cc(CN2CCC(O)CC2)cc(C(C)(C)C)c1O,inactive,12.8,–,–
COCCNCC(=O)C12CC3CC(CC(C3)C1)C2,–,-15,–,16.4 µM (active)
COc1ccccc1N1CCN(C(=O)c2sc3nc4n(c(=O)c3c2C)CCC4)CC1,–,-21.5,-15.3% (inactive),–
COc1ccc(C(=O)NCCc2cnc[nH]2)cc1OC,inactive,-11.3,–,–
CCCSc1nc(C)cc(=O)[nH]1,–,7.07,-10.3% (inactive),–
CCc1cccc(NS(=O)(=O)c2ccc(-n3cccn3)cc2)c1,–,18.7,12.6% (inactive),–
N/C(=N\OC(=O)c1cccc2ccccc12)c1cccnc1,–,18.1,21.2% (inactive),–
CC(=O)Nc1ccc(NC(=O)C2CC(=O)Nc3nc4ccccc4n32)cc1 (configuration not stated),–,-1.64,9.73% (inactive),–
O=C(COC(=O)COc1ccc(Nc2ccccc2)cc1)NCc1ccco1,–,8.25,-4.12% (inactive),–
CSC1=NCCN1C(=O)c1c(F)cccc1F,–,10.5,3% (inactive),–
COCc1cc(CN2CCN(Cc3ccsc3)C(CCO)C2)ccc1OC (configuration not stated),–,9.7,-2.77% (inactive),–
Cc1cc(Cl)c2oc(C(=O)N(C)CCCCN3CCOCC3)c(C)c2c1,–,-10.7,–,1.3 µM (active)
CSc1ccccc1NC(=O)CN(c1cc(C)cc(C)c1)S(C)(=O)=O,inactive,–,–,–
CN(CCNC(=O)C1CCN(S(=O)(=O)c2cnc[nH]2)CC1)Cc1ccccc1,–,11.4,-0.914% (inactive),–
COc1ccc(Cl)cc1NC(=O)CN(C)CC(=O)N1CC(=O)Nc2ccccc21,–,-5.42,–,1.3 µM (active)
COc1ccc(/C=N/NC(=O)c2cccnc2)cc1CN1CCN(c2ccc(F)cc2)CC1,–,3.44,-2.21% (inactive),–
CCOC(=O)C1CCN(C(=O)CSc2c3c(nc4ccccc24)CCC3)CC1,–,8.19,1.28% (inactive),–
Cc1csc(NC(=O)CSc2nc(C(C)C)nc3ccccc23)n1,–,6.52,–,7.31 µM (active)
COC(=O)CC1NCCNC1=O (configuration not stated),–,-8.44,–,0.0326 µM (active)
CC(=O)Nc1ccc(NC(=O)CSc2ncnc3sc(C)c(C)c23)cc1,–,3.95,–,13 µM (active)
Cc1ccc(S(=O)(=O)Nc2ccc3nc(N)sc3c2)cc1,–,-27.3,16.5% (inactive),–
O=C1C=Cc2ccccc2/C1=C/c1[nH]c(=O)[nH]c1O,–,1.79,5.67% (inactive),–
COc1ccc(-c2csc3ncnc(N4CCN(c5ccc(OC)cc5)CC4)c23)cc1,inactive,11.5,–,–

SMILES,outcome,cell number change [%],"lipid storage change, negative = inhibition",Potency
COc1ccccc1CNC(=O)Cn1cccc1C(=O)c1ccccc1C,inactive,-15.2,–,–
COc1ccc2[nH]cc(CCNS(=O)(=O)c3ccc(F)cc3)c2c1,inactive,-14.3,–,–
Cn1c2c(c(=O)n(C)c1=O)C(NC(=O)c1ccco1)(C(F)(F)F)C(=O)N2 (configuration not stated),–,6.96,9.46% (inactive),–
O=C(c1ccccn1)N1CCN(c2ccc(C(F)(F)F)cn2)CC1,–,-1.5,1.09% (inactive),–
CN(C)S(=O)(=O)c1cccc(COC(=O)CCNC(=O)c2ccc([N+](=O)[O-])cc2)c1,–,9.78,–,2.31 µM (active)
Cc1cc(C)cc(N(CC(=O)O)S(=O)(=O)c2c(C)noc2C)c1,–,2.34,–,23.1 µM (active)
Cc1ccccc1OCCNc1ccc(C(F)(F)F)cc1[N+](=O)[O-],–,-21,-9.82% (inactive),–
O=C(O)c1cccnc1C(=O)O,–,-2.7,2.1% (inactive),–
CCn1c(SCC(=O)Nc2sc3c(c2C#N)CCC(C(C)(C)C)C3)nnc1-c1ccco1 (configuration not stated),–,-7.68,-2.66% (inactive),–
Nc1ccccc1-c1ccccc1N,–,12.1,17.3% (inactive),–
Cc1nnc(-c2cccc(C(F)(F)F)c2)nc1N1CCOCC1,inactive,–,–,–
COc1cccc(NC(=O)CN(C)C(=O)c2cn(-c3ccccc3)nc2-c2cccnc2)c1,–,-3.75,-11.3% (inactive),–
Cc1c(CNCCc2ccc(Cl)cc2)c(C(=O)O)c(C)n1Cc1ccccc1,inactive,–,–,–
Cc1cccc(-n2cc(-c3ccccc3)c3c(N4CCOCC4)ncnc32)c1,–,18.2,8.58% (inactive),–
CCN(CC)C(=O)C1CCCN(C(=O)c2oc3ccc(C)cc3c2C)C1 (configuration not stated),inactive,15.6,–,–
CN(c1ccc(C(=O)Nc2ccccc2C(=O)N2CCOCC2)cc1)S(C)(=O)=O,–,-16,-2.12% (inactive),–
CC(NC(=O)CN1CCN(c2ccc(Cl)cc2)CC1)c1ccccc1 (configuration not stated),–,-1.82,-3.9% (inactive),–
COc1ccc(CNC(=O)Cc2cccs2)cc1OC,–,15.3,5.76% (inactive),–
Cc1ccc2nc3c(cc(C(=O)NCc4ccco4)c(=N)n3Cc3ccco3)c(=O)n2c1,–,-5.34,-7.54% (inactive),–
Cc1cnc(-c2nnc(N(C)C(=O)C3CCOC3)s2)cn1 (configuration not stated),–,-7.84,–,23.1 µM (active)
CC(=O)COc1ccc2c(-c3ccccc3)cc(=O)oc2c1C,–,-1.68,10.7% (inactive),–
COc1ccc(CCNC(=O)COc2ccc(S(=O)(=O)NC3CCCCC3)cc2Cl)cc1OC,–,-27.7,–,8.2 µM (active)
